Compound activity as filed in PubChem.
CtBP-E1A inh = blocks the CtBP interaction with E1A; 0.49% of 340,000 active; AlphaScreen GST-E1A/His-CtBP binding, 1536-well; hits give low values; activity change, % (no concentration beside the values); in the data active = activity change below about -65%; inconclusive = mostly about -30% to -63%; note: % is set by controls: 0 for no effect and ±100 for the full control effect
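In 5 uL wells, 23 nL compound meets equimolar GST-E1A and His-CtBP (5X stock 125 nM each) for 2 h, 37 °C. Beads (5X, 50 ug/mL) then 1 h, 37 °C, dark.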
Six1-Eya2 inh = inhibitors of human Six1/Eya2 interaction. Q15475+O00167. AlphaScreen GST-Six1/His-Eya2 binding, biochemical; hits give low values. activity change, % (no concentration beside the values). 0.56% of 360,000 active. AID 651725; in the data active = activity change below about -65%; inconclusive = mostly about -30% to -63%; note: % is set by controls: 0 for no effect and ±100 for the full control effect
Target sequence (O00167 whole entry, looked up): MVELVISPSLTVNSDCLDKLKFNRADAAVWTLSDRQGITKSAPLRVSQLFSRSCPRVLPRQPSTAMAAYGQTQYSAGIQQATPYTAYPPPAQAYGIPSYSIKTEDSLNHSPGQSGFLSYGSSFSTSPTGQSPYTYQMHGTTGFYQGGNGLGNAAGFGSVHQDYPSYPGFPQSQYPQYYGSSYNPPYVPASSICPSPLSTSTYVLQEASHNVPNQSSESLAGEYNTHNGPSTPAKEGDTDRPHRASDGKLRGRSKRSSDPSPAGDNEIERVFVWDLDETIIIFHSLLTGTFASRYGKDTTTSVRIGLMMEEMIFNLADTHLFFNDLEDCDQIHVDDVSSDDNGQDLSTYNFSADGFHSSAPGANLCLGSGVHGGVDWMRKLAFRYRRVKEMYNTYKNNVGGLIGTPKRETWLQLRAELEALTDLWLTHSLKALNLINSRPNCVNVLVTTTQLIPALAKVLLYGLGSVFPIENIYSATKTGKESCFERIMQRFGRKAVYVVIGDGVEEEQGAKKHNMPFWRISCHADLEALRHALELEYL
Target sequence (Q15475 whole entry, looked up): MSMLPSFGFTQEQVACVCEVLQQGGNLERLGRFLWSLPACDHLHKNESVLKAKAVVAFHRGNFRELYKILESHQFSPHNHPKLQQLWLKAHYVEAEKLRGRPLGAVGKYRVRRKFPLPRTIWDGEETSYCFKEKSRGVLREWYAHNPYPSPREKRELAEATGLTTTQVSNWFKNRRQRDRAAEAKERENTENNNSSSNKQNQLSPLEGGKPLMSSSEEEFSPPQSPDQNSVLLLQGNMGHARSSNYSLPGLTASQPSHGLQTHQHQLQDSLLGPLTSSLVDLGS
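AlphaScreen luminescence read after one hour at 37 °C in darkness. Pin-transferred compounds met GST-Six1 and His-Eya2 protein (5X stock 250 nM/500 nM) plus glutathione donor and Ni-chelate acceptor beads (5X, 50 ug/mL).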
Gal4-VP16 FLuc = counter-screen for ROR gamma inhibitors: Gal4-VP16 reporter; Potency, µM (highest dose often 53.6 µM), inactives show at the top dose activity, negative = inhibition, hits mostly inhibitors; 3.5% of 310,000 active; Drosophila S2 Gal4-VP16 UAS-luciferase, luminescence, 20 h; AID 2546;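 note: Gal4-VP16 expression switched on by copper sulfate through the metallothionein promoter; potency is the fitted concentration of half-maximal effect; % is set by controls: 0 for no effect and ±100 for the full control effect; nearly all actives have a fitted effect of over 50% in size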
CBFb-RUNX1 inh = inhibitors of human CBF-beta and RUNX1 interaction. 230,000 tested, under 10 active. AlphaScreen CBFb-His/RUNX1-biotin binding, biochemical. Potency, µM (highest dose often 59.8 µM), for inactives: top-dose activity, negative = inhibition, hits mostly inhibitors. Q01196+Q13951; note: % of control where 0% means no effect
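His-tagged CBF-beta and biotinylated RUNX1 (30 nM each) were premixed 20 min at room temperature, exposed to compound for 15 min, then given nickel-chelate and streptavidin AlphaScreen beads (50 ng each). After 90 min, AlphaScreen signal was read.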
RORgamma inh = blocks mouse ROR gamma transcriptional activity; Drosophila S2 Gal4-RORgamma UAS-luciferase reporter, 20 h; AID 2551; 5.4% of 310,000 active; Potency, µM (titrated, usually from 53.6 µM), inactives show top-dose activity change, negative = inhibition, hits mostly inhibitors; P51450; note: potency is the fitted concentration of half-maximal effect; % is set by controls: 0 for no effect and ±100 for the full control effect; nearly all actives have a fitted effect of over 60% in size
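ROR gamma transcriptional activity was tracked as Gal4-UAS luciferase output in stably transfected Drosophila Schneider cells, with compound added 1 hr before 700 uM copper sulfate induction and a 20 hr ambient-temperature incubation.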
MBNL1 CUG block = blocks human MBNL1 binding to CUG repeat RNA | Q9NR56 | TR-FRET MBNL1-His/biotin-(CUG)12 binding, 665/545 ratio | Potency, µM (top dose mostly 57.5 µM), without a hit: at the highest dose activity change, negative = inhibition, usual class: inhibitors | 0.036% of 280,000 active | AID 2675; active = well fitted inhibition curve with a large enough effect in the signal ratio, with a control signal flat, not every such curve was filed as active; inconclusive = small, poorly fitted or top-dose-only effect, or effect the other way, or a change in a side signal; inactive = no such curve, though single readings can be large or run the other way; the % refers to the signal ratio; note: potency is the fitted concentration of half-maximal effect; % is set by controls: 0 for no effect and ±100 for the full control effect
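Compounds (final 92 nM to 58 uM) are added to His-tagged MBNL1 and biotin-(CUG)12, then terbium anti-His antibody and streptavidin-XL665 (5 nM final). After 60 min at room temperature, the 665/545 nm ratio is read.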
Active calls of the source: *; ? = inconclusive; . = no result shown; ! = a repeat was not active; [ ] = remark or other dose. An excerpt weighted towards active compounds, which were near 5.5% of everything screened. Unless noted, calls come from the whole dose curve; as a rule, active = well fitted curve in the direction sought with a large enough effect; inconclusive = small, poorly fitted or top-dose-only effect, or another doubt; inactive = no such curve, though single readings can be large; an effect the other way counts as inactive or inconclusive.

SMILES | CtBP-E1A inh | Six1-Eya2 inh | Gal4-VP16 FLuc | CBFb-RUNX1 inh | RORgamma inh | MBNL1 CUG block
O=C1C2CCCN2C(c2ccccc2)N1c1nccs1 (stereo unspecified) | 1 | -3 | -15% | 16% | 5.6µM* | -4%
C/C(=N\NC(=O)c1ccc(Cl)cc1)c1cccs1 | 12 | 20 | 16µM* | -4% | 7.1µM* | 6%
Cc1cc(C)n2nc(C(=O)Nc3ccn(Cc4ccccc4C)n3)cc2n1 | -13 | -6 | -3% | -3% | -10% | -10%
Cc1ccc2nc(NC(=O)c3ccc4ncsc4c3)sc2c1 | 13 | 3 | ? | ? | -39% | 51%
COc1ccc(/C=N/NC(=S)N[C@H]2CC3CCC2C3)cc1 (stereo partly specified) | -3 | -2 | 3.2µM* | 15% | 0.63µM* | -8%
C=CCOc1c(Cl)cc(C(=S)N2CCCC2)cc1OCC | -4 | -2 | ? | . | 13µM* | -2%
COc1ccc(OC)c(S(=O)(=O)Nc2ccc(O)c3ccccc23)c1 | -26 | -16 | 4%[0.365 µM] | -18% | 10µM* | ?
COc1ccc(N2CCN(C(=O)c3sc4ncn(CC(=O)N5CCCCC5C)c(=O)c4c3C)CC2)cc1 (stereo unspecified) | -9 | 0 | 22µM* | . | 43% | 0%
CC(C)(C)c1ccc(-c2n[nH]c(=S)n2C2CCCC2)cc1 | 3 | -12 | 4.5µM* | -5% | 2.5µM* | -8%
Cc1n[nH]c2ccc([N+](=O)[O-])cc2c1=O | 4 | 2 | . | . | . | .
COc1ccc2cc(Br)ccc2c1CC(=O)NCCCN1CCOCC1 | 0 | -5 | . | . | . | .
COC(=O)c1cc(NC(=S)NCc2ccc(Cl)cc2)cc(C(=O)OC)c1 | 0 | -10 | ? | -1% | ? | 0%
O=C(CCC1CCCC1)NCCCNC(=O)CCC1CCCC1 | 2 | 4 | . | . | . | -6%
O=C(COc1ccccc1)Nc1nnc(-c2ccccc2Cl)o1 | -18 | ? | . | . | . | .
COc1ccc2c(c1)-c1c(ssc1=S)C(C)(C)N2S(=O)(=O)c1ccc(C)cc1 | -5 | ? | -1% | . | 8.9µM* | 2%
CCOc1ccccc1NC(=S)NNS(=O)(=O)c1c(C)cc(C)cc1C | -3 | -1 | 14µM* | 0% | 10µM* | -18%
O=C(Nc1cccc(Cl)c1)N1N=CCC1c1ccccc1 (stereo unspecified) | 6 | 4 | -12% | 15% | -34% | -5%
O=c1[nH]c(Cc2ccccn2)nc2scc(-c3ccccc3Cl)c12 | -3 | -6 | 11µM* | 3% | 6.3µM* | ?
C/C(=C1/C(=O)N(c2ccc([N+](=O)[O-])cc2)N=C1c1ccccc1)N(C)C | . | . | 14µM* | -10% | ? | ?
O=C(NNc1c2ccccc2nc2ccccc12)c1ccccc1Cl | -14 | -25 | -13% | . | -21% | 23%
Cc1ccc(C)c(C(=O)CN2C(=O)NC3(CCCCCC3)C2=O)c1 | 4 | 0 | . | . | . | .
CCOc1ccc(CC(=O)NCc2cn3c(C)csc3n2)cc1 | 2 | 2 | 5% | 1% | 3% | -11%
Cc1ccc(C(=O)N2CCN(c3ncccn3)CC2)cc1 | -1 | 3 | -2% | . | 15% | 21%
CN(c1ccccc1)S(=O)(=O)c1cccc(C(=O)Nc2nccs2)c1 | . | -7 | ? | 24% | 22% | -4%
C=CCn1c(-c2cnn(-c3ccccc3)c2N)n[nH]c1=S | 2 | 2 | 21% | 7% | ? | 5%
SMILES | CtBP-E1A inh | Six1-Eya2 inh | Gal4-VP16 FLuc | CBFb-RUNX1 inh | RORgamma inh | MBNL1 CUG block
CC1CCCN(Cc2c(O)ccc3c(=O)c(-c4nc5ccccc5s4)c(N)oc23)C1 (stereo unspecified) | -26 | -28 | ? | -1% | 25µM* | -15%
COc1ccc(NC(=S)NC(=O)c2csnn2)cc1 | -25 | -12 | 26% | -3% | ? | 21%
CC(OC(=O)CCc1nc2ccccc2c(=O)[nH]1)C(=O)c1ccc(C(C)(C)C)cc1 (stereo unspecified) | 4 | -3 | 5.6µM* | -2% | ? | -15%
COc1ccc(Cn2ccc(=O)c(Cc3c(Cl)cccc3Cl)c2C)cc1 | 7 | -3 | 16µM* | -5% | 16µM* | -7%
CC(C)c1nnc(NC(=O)CC(=O)Nc2ccccc2C(=O)O)s1 | -8 | 11 | ? | -1% | 11µM* | -8%
CCc1nc(Nc2ccc3c(c2)OCO3)c2oc3ccccc3c2n1 | -8 | -25 | -4% | 0% | -1% | -6%
Cc1cccc(NC(=O)NCCc2ccc(Cl)cc2)c1 | . | 7 | 17%[10 µM] | 3% | 15% | -2%
CC(C)NC(=S)N/N=C/c1ccccc1[N+](=O)[O-] | -1 | 11 | 5.6µM* | -21% | 1.8µM* | ?
CC(c1ccccc1)N1CCC(CNC(=S)Nc2cccc(Cl)c2)C1 (stereo unspecified) | -10 | -3 | ? | -3% | 10µM* | -2%
Cc1oc(S(=O)(=O)N(C)C)cc1C(=O)Nc1ccc(F)cc1 | 2 | 0 | 14% | 2% | 27% | -2%
CCOC(=O)c1cccc(NC(=O)CCc2nc(-c3ccc(C)cc3)no2)c1 | 10 | 1 | -29% | 5% | 3.2µM* | 23%
Cc1cccc(NC(=S)NNC(=O)c2ccccc2OC(F)F)c1 | -4 | 4 | ? | -4% | ? | 3%
Cc1cc2c(cc1S(=O)(=O)N1CCCC1)n(C)c(=O)c(=O)n2C | 1 | 1 | 6% | . | -25% | -1%
Cc1cccc(NC(=O)c2nc[nH]c2C(=O)N[C@@H](Cc2ccccc2)C(=O)OCc2ccccc2)c1 | -4 | -4 | 10µM* | 7% | 2.2µM* | -6%
COC(=O)c1ccc(NC(=S)NCC2CC2)cc1 | . | 0 | ? | 4% | 11µM* | -10%
CCOC(=O)c1cc2c(nc1NC(=S)Nc1ccccc1)CC(C)(C)OC2 | -3 | 5 | ? | -2% | 2.8µM* | ?
OCCN(CCCn1c(C(F)(F)F)nc2ccccc21)c1nc(CN2CCCCC2)cs1 | 4 | 2 | 1% | . | 4% | -2%
Cc1ccc(NC(=S)NCC(O)c2ccccc2)c(C)c1 (stereo unspecified) | 0 | 0 | 4% | . | -78% | -6%
Cc1cc(C)c(Cn2c(=O)[nH][nH]c2=O)cc1Cn1c(=O)[nH][nH]c1=O | -1 | -3 | . | . | . | .
COc1cc(CN2C[C@@H](CO)O[C@@H](n3cnc4c(NC5CC5)ncnc43)C2)cc(OC)c1OC | 4 | -3 | . | . | . | .
O=C(CCC(=O)Nc1ccc(F)cc1)N/N=C/c1cc([N+](=O)[O-])ccc1O | -86* | ? | -11% | -17% | 10µM* | 16%
COc1ccc(CCN2CC(C(=O)NCc3cccc(F)c3)CCC2=O)cc1 (stereo unspecified) | 6 | 3 | . | . | . | .
